Data reported in PubChem BioAssay.
Records with an inconclusive call do not appear. Active and inactive are the calls of the source. Unless noted, no rule for the calls is given here.

Assays:
[1] = target: NAD(+) hydrolase SARM1 (Homo sapiens) (UniProt Q6SZW1); assay: blocking NAD cleavage by SARM1 SAM-TIR – cell lysate, NAD-Glo luminescence (AID 1508614;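 active = compound whose remaining NAD level is above about 45 nM, limit read from the data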;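 also: higher remaining NAD means stronger inhibition of SARM1 NADase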); details: SAM-TIR HEK293T lysate NADase, at 1 µM, stronger effect = higher value
Chain of NAD(+) hydrolase SARM1 (Homo sapiens) (Q6SZW1 whole entry, looked up, the tested form may be a part): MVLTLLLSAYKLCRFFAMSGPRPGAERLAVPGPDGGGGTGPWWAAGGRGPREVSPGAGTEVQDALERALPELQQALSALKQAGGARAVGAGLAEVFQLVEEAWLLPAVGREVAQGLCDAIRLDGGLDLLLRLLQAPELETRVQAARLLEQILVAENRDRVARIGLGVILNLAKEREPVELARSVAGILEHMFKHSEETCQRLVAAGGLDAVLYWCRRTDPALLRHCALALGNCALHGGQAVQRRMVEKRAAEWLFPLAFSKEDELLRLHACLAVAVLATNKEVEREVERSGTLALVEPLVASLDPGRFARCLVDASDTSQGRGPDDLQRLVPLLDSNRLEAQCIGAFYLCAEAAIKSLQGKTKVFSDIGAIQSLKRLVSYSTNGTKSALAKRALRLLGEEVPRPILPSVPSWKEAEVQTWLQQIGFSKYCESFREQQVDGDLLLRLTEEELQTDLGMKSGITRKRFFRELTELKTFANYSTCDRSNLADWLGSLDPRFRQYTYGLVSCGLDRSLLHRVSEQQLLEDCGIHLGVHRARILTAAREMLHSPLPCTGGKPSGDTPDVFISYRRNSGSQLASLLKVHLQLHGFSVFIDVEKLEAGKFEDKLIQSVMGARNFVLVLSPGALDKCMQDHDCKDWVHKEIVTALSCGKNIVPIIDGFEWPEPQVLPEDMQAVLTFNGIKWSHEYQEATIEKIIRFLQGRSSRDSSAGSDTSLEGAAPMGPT

[2] = target: Mitogen-activated protein kinase 7 (Homo sapiens) (UniProt Q13164); assay: Gal4-ERK5 driven luciferase induction – cell-based, HTS, primary screen (AID 1508626;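 active = luciferase signal above three times the same-plate solvent-only control wells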;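 also: luciferase driven by Gal4-ERK5 fusion binding five Gal4 sites before minimal TATA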); details: HeLa Gal4-ERK5 transactivation, 18 h, at 5 µM, stronger effect = higher value
Chain of Mitogen-activated protein kinase 7 (Homo sapiens) (Q13164 whole entry, looked up, the tested form may be a part): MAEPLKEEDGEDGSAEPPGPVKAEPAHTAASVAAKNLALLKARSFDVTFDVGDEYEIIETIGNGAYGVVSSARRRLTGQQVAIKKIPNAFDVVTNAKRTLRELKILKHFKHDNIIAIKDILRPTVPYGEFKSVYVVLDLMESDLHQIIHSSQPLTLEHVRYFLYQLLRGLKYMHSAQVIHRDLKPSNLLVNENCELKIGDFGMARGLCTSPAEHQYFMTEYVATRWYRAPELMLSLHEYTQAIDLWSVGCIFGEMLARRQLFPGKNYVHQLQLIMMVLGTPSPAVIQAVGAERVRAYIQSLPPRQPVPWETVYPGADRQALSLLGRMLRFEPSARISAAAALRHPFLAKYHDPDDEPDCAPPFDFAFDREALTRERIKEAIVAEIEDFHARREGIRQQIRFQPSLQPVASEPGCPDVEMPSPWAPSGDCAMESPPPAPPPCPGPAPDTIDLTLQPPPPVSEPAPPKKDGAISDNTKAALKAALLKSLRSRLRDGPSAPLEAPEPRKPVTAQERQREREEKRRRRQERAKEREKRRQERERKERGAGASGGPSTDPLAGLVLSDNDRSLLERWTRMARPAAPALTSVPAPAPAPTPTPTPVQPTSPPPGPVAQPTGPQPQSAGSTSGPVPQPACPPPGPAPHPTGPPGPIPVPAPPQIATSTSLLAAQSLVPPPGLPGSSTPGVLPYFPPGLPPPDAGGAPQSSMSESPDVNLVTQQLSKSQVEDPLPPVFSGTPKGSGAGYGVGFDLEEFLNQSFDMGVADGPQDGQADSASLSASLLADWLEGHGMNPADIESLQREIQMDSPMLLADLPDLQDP

[3] = compounds altering viability of human ES cells (AID 493140); details: human embryonic stem cell survival screen; stronger effect = higher value;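 also: cells exposed to compounds for four days before counting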
[4] = growth inhibition, single agents and combos, CRL2098, cell-based, BGB or cisplatin IC20 combos, synergistic combos for chromothripsis tumors (AID 1671454; in the data active = inhibition above about 80%;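 also: cells exposed for 96 h before readout; 0% = vehicle DMSO and 100% = killing by high DMSO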); details: CRL2098 osteosarcoma cells, drug combinations, stronger effect = higher value
[5] = growth inhibition, single agents and combos, HD-MB03, cell-based, BGB or cisplatin IC20 combos, synergistic combos for chromothripsis tumors (AID 1671455; in the data active = inhibition above about 83%;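 also: 0% = vehicle DMSO and 100% = high DMSO as cytotoxic control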); details: HD-MB03 medulloblastoma cells, stronger effect = higher value
[6] = growth inhibition, single agents and combos, UWB1.289, cell-based, BGB or cisplatin combos, synergistic combos for chromothripsis tumors (AID 1671456; in the data active = inhibition above about 80%;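 also: cells exposed to compound for four days; 0% = vehicle DMSO and 100% = killing by high DMSO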); details: UWB1.289 ovarian carcinoma cells, stronger effect = higher value
[7] = growth inhibition, single agents and combos, LFS_MB_2R, cell-based, cisplatin combos, synergistic combos for chromothripsis tumors (AID 1671457; in the data active = inhibition above about 80%;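 also: cells exposed to compound for four days before readout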); details: LFS_MB_2R medulloblastoma cells, stronger effect = higher value
[8] = UWB1.289_BRCA1 ovarian cancer growth, cell-based, BGB or cisplatin combinations (AID 1671459; in the data active = inhibition above about 80%); details: UWB1.289 BRCA1 ovarian carcinoma, drug combinations, stronger effect = higher value
[9] = drug combination toxicity in non-malignant astrocytes – cell-based, BGB or cisplatin IC20 combos, cytotoxicity control for chromothriptic childhood tumor combination screen (AID 1671460; in the data active = inhibition above about 80%;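 also: cells exposed to compounds for 96 hours before viability readout; 0% = vehicle and 100% = killing control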); details: Human astrocytes, viability inhibition, drug combinations, at 0.5 µM, stronger effect = higher value
[10] = blockers of MitoPT in mitochondria (AID 1580); details: isolated mitochondria, permeability transition inhibition
[11] = blockers of biotin-polyQ monomer incorporation into aggregates – biochemical, solid-phase synthetic aggregates, QA3 (AID 1585); details: polyQ aggregate elongation; EC50: measured here: elongation inhibition potency; inhibition: at 100 µM, stronger effect = higher value
[12] = selective SMN2 exon splicing luciferase activators – cell-based, SMN2/SMN1 luciferase reporters (AID 1598); details: SMN2 vs SMN1 luciferase splicing reporter cells, at 10 µM; SMN1 luciferase ratio: measured here: SMN1 luciferase reporter average; SMN2 luciferase ratio: measured here: SMN2 luciferase reporter average, stronger effect = higher value; SMN2/SMN1 luciferase ratio: stronger effect = higher value
[13] = compounds altering circadian rhythm period length – cell-based, LOPAC library, luminescence reporter (AID 2774); details: circadian reporter cells, at 7 µM, actives lie on both sides;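 also: values are relative to mean of DMSO wells on each plate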

SMILES: Cc1cc2nc3c(=O)[nH]c(=O)nc-3n(C[C@H](O)[C@H](O)[C@H](O)COP(=O)(O)O)c2cc1C
- remaining NAD [1]: 10 nM (inactive)

SMILES: CO[C@H]1C[C@H](O[C@H]2[C@H](C)O[C@@H](O[C@@H]3/C(C)=C/C[C@@H]4C[C@@H](C[C@]5(C=C[C@H](C)[C@@H](C6CCCCC6)O5)O4)OC(=O)[C@@H]4C=C(C)[C@@H](O)[C@H]5OC/C(=C\C=C\[C@@H]3C)[C@]54O)C[C@@H]2OC)O[C@@H](C)[C@@H]1O
- remaining NAD [1]: 10 nM (inactive)

SMILES: C[C@]12CC[C@@H]3c4ccc(OC(=O)c5ccccc5)cc4CC[C@H]3[C@@H]1CC[C@@H]2O
- luciferase signal [2]: 56 AU (inactive)

SMILES: CO[C@@H]1[C@@H](O[C@@H]2O[C@H](C)[C@@H](O[C@H]3C[C@@](C)(O)[C@@H](O)[C@H](C)O3)[C@H](N(C)C)[C@H]2O)[C@@H](CC=O)C[C@@H](C)[C@@H](O[C@H]2CC[C@H](N(C)C)[C@@H](C)O2)/C=C/C=C/C[C@@H](C)OC(=O)C[C@H]1O
- luciferase signal [2]: 216 AU (inactive)

SMILES: CC1(C)S[C@@H]2[C@H](NC(=O)[C@H](C(=O)O)c3ccsc3)C(=O)N2[C@H]1C(=O)O
- survival [3]: 15.8 (inactive)

SMILES: C=CC1=C(C)C2=CC3=NC(=C(CC(=O)O)C4=NC(=C(C)C4=C(O)O)C=c4[nH]c(c(C)c4CC)=CC1=N2)C(CCC(=O)O)C3C (stereo not given)
- inhibition ([4]; at 0.5 µM): -39.9% (inactive)
- inhibition ([4]; measured here: combination with BGB at IC20, at 0.5 µM): -14.4%
- inhibition ([4]; measured here: combination with cisplatin at IC20, at 0.5 µM): -71.5%
- inhibition ([5]; at 0.5 µM): -9.12% (inactive)
- inhibition ([5]; measured here: combo with BGB at IC20, at 0.5 µM): -0.977%
- inhibition ([5]; measured here: combo with cisplatin at IC20, at 0.5 µM): -18.8%
- inhibition ([6]; at 0.5 µM): -0.22% (inactive)
- inhibition ([6]; measured here: inhibition with BGB combination, at 0.05 µM): -17.7%
- inhibition ([6]; measured here: inhibition with cisplatin combination, at 0.05 µM): -4.64%
- inhibition ([7]; at 0.5 µM): -20% (inactive)
- inhibition ([7]; measured here: combination with cisplatin, at 0.5 µM): -3.5%
- inhibition ([7]; measured here: combination with cisplatin, at 5 µM): -14.7%
- inhibition ([8]; BGB combination, concentration series, at 5 µM): 12.6%
- inhibition ([8]; at 0.5 µM): -3.06% (inactive)
- inhibition ([8]; cisplatin combination, concentration series, at 5 µM): 10.4%
- inhibition [9]: -8.5% (inactive)
- inhibition ([9]; measured here: combo with BGB IC20): -9.9%
- inhibition ([9]; measured here: combo with cisplatin IC20): -17.9%

SMILES: CC[C@@H](C(=O)C(C)[C@@H](O)[C@H](C)CCc1ccc(C)c(O)c1C(=O)O)C1OC(CC)(C2CC[C@](O)(CC)[C@H](C)O2)C[C@@H]1C (stereo not given in full)
- EC50 [10]: 0.1 µM (active)

SMILES: O=c1c(O)cc2c(O)oc3c(=O)c(O)cc4c3c2c1CC=4O
- EC50 [11]: 44 µM
- inhibition [11]: 82% (active)

SMILES: CC[C@@]1(O)C[C@H](OC2CC(N(C)C)C(OC3CC(O)C(OC4CCC(=O)C(C)O4)C(C)O3)C(C)O2)c2c(cc3c(c2O)C(=O)c2c(O)cccc2C3=O)[C@H]1C(=O)OC (stereo not given in full)
- SMN1 luciferase ratio [12]: 1.26
- SMN2/SMN1 luciferase ratio [12]: 1.34 (active)
- SMN2 luciferase ratio [12]: 1.64

SMILES: NCCNC(=O)c1ccc(Cl)cc1
- period change [13]: 0.02 h (inactive)
